aDG glyco act – activators of alpha-DG glycosylation, primary screen, uHTS, Pro5-aDG cells, AlphaScreen. alpha-DG glycosylation AlphaScreen (IIH6); 0% Pro5, 100% B10-LARGE cell signal. activation, % at 10 µM. 0.22% of 360,000 active;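 active = activation of at least 8% versus controls, or a plate z-score of at least 8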;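 also: Pro5 are CHO cells carrying HIG-tagged alpha-DG that lacks glycosylation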
ADAM10 inh – human ADAM10 inhibitors, primary screen, biochemical, QFRET, HTS; Disintegrin and metalloproteinase domain-containing protein 10 (Homo sapiens), O14672; recombinant ADAM10, EDANS/DABCYL FRET peptide cleavage, 3 h; inhibition, % at 7 µM; 0.62% of 370,000 active; AID 720582, 2013;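 active = inhibition above a per-campaign cutoff equal to the mean of compounds falling between control-based bounds plus 3 SD, cut at about 20% in these data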;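 also: 0% = DMSO wells while the 100% control is not disclosed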
GRIN3A LBD mod – binders of NR3A ligand-binding domain, primary screen, biophysical, differential scanning fluorimetry, uHTS; 2.5% of 340,000 active; Tm shift relative to glycine control, % at 25 µM; NR3A LBD differential scanning fluorimetry, Tm shift; 0% = protein alone, 100% = glycine-bound protein; Glutamate receptor ionotropic, NMDA 3A (GRIN3A) ligand-binding domain;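 active = melting temperature shift of at least 10% of the positive control shift, at one fixed dose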
ADAM17 inh – ADAM17 inhibitors, primary screen, biochemical, QFRET; recombinant ADAM17, EDANS/DABCYL FRET peptide cleavage; inhibition, % at 6.95 µM; 0.83% of 370,000 active; AID 720648, 2013;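 active = inhibition above the mean of compounds lying between control limits plus 3 SD, set per campaign, cut at about 8.5% in these data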;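 also: 0% = DMSO-only wells as the low control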
FAS-TE inh – FAS thioesterase domain inhibitors, primary screen, biochemical, fluorescence intensity, uHTS; recombinant FAS-TE, OMFH fluorogenic substrate, fluorescence endpoint; 0.67% of 360,000 active; inhibition, % at 15 µM; AID 602261, 2012;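 active = compounds whose normalised, plate-corrected inhibition of enzyme fluorescence in the single-dose primary screen is 50% or more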;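 also: 0% = DMSO with enzyme and 100% = substrate without enzyme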
Active calls of the source: *; i = inactive; . = no result given. The list is not random: actives were taken first. Their share in the collection is about 4%.

SMILES | aDG glyco act | ADAM10 inh | GRIN3A LBD mod | ADAM17 inh | FAS-TE inh
O=c1c2ccccc2nnn1CSc1ccccc1F | -0.1 | -1.0 | 11.4* | 1.8 | 4.6
CC(C)c1ccc(/C=C/C(=O)Nc2nc3ccc([N+](=O)[O-])cc3s2)cc1 | -0.4 | -3.2 | 7.5 | -4.0 | 13.1
N#C/C(=C/c1ccccc1[N+](=O)[O-])c1nc(C2CC2)cs1 | -0.4 | 2.8 | 8.7 | 0.6 | 6.5
C=CCOC(=O)C1=C[C@H](c2coc3ccccc3c2=O)C[C@H](OCc2ccc(CO)cc2)O1 | -0.2 | -5.3 | -1.2 | -4.4 | 1.9
O=C1C2C3C=CC(CC3)C2C(=O)N1/N=C/c1ccc(O)c(O)c1 (configuration not stated) | 0.0 | -8.2 | 0.5 | 2.0 | -7.2
Cc1ccc(S(=O)(=O)NC(=O)COc2ccc(Cl)cc2Cl)cc1 | 0.1 | 0.2 | -10.5 | -2.4 | -7.8
c1ccc(C(c2ccccc2)c2nc(-c3cccnc3)no2)cc1 | 0.0 | 5.8 | 15.7* | -1.9 | 17.9
CC1C(=O)N2CCCc3cc(S(=O)(=O)NCCc4ccccc4)cc1c32 (configuration not stated) | -0.3 | -22.4 | 3.3 | -7.7 | -1.2
CCC1CCCCN1C(=O)c1cc(COc2ccc3ncccc3c2)on1 (configuration not stated) | 7.6* | 2.2 | -0.4 | -4.0 | 4.7
CCN(CC)CCCNc1nnc(C)c(=O)[nH]1 | -0.1 | -2.9 | 11.0* | -3.0 | -3.9
Cc1noc(C)c1S(=O)(=O)N1CCC(C(=O)NCCc2ccc(S(N)(=O)=O)cc2)CC1 | 0.2 | -12.8 | 11.0* | -5.9 | -4.4
CCC(=O)c1ccc(OCC(O)CN(CCc2ccccc2)Cc2ccccc2)cc1 (configuration not stated) | 0.9 | 17.6 | -8.3 | 9.3* | 31.5
Cc1ccc(S(=O)(=O)N2C[C@H]3C(=O)C[C@@H](c4ccc(Cl)cc4)N(S(=O)(=O)c4ccccc4C)[C@H]3C[C@H]2c2cccc(Cl)c2)cc1 | -0.1 | -2.9 | . | 0.7 | 22.5
CN1CCN(NC(=O)COc2cccc(C(F)(F)F)c2)CC1 | 0.1 | -5.6 | 13.1* | -4.0 | -9.3
COc1ccc(C(=O)C=CNNC(=O)c2ccc(Cl)cc2)cc1 | 0.1 | 6.4 | 3.9 | 3.8 | 11.3
CC(C)C(C(=O)NCc1ccco1)N(Cc1ccco1)C(=O)CNS(=O)(=O)c1ccccc1 (configuration not stated) | 0.0 | -3.9 | -0.7 | -1.3 | 1.4
CCOC(=O)c1c(CSc2ccccc2)n(C)c2ccc(O)c(CN3CCOCC3)c12 | 0.1 | -0.9 | 14.1* | 2.8 | -1.6
COc1cccc(Nc2nc3ccc(OC)cc3s2)c1 | -0.2 | 6.1 | 28.6* | 1.5 | 19.7
COC(=O)CCC1(C(N)=O)CCC(=O)c2ccccc21 (configuration not stated) | 0.2 | -5.2 | 12.6* | -4.6 | -5.6
CCOC(=O)C1(CC2CCCCO2)CCN(C2CCSCC2)CC1 (configuration not stated) | -0.1 | -0.6 | -3.2 | 1.1 | -3.2
COC(=O)Nc1ccc2c(c1)Nc1ccccc1CC2 | -0.1 | -2.2 | -6.0 | 3.9 | 11.9
O=C(NNC(=S)NC(=O)c1ccccc1Cl)c1cccc([N+](=O)[O-])c1 | -0.2 | -6.5 | -7.6 | -0.5 | 5.4
CCC(=O)Nc1ccc(Cl)c(NC(=S)NC(=O)c2ccco2)c1 | 0.1 | 2.9 | -8.1 | -3.0 | 10.5
Nc1nonc1-n1nnc(C(=O)N/N=C/c2ccccc2)c1CSc1ccccc1 | 0.1 | 6.8 | 35.5* | 0.2 | -1.8
CCCCn1c(NCc2ccccc2O)nc2ccccc21 | 0.2 | 3.7 | -11.8 | 1.1 | 9.3
SMILES | aDG glyco act | ADAM10 inh | GRIN3A LBD mod | ADAM17 inh | FAS-TE inh
CCCC(=O)Nc1ccccc1-c1nnn(CC(=O)Nc2ccc(OC)cc2)n1 | 0.1 | 7.4 | -2.6 | -2.0 | 4.8
O=C(Cc1ccccc1)NC1CCN(C(=O)NCc2ccccc2)CC1 | -0.3 | 3.4 | 3.9 | -0.9 | -6.7
O=C(COC(=O)C1(c2ccc(F)cc2)CCCC1)NCc1ccc2c(c1)OCO2 | 0.7 | 14.4 | 16.1* | 5.3 | 33.8
O=S(=O)(Nc1cc(Cl)ccc1-n1cncn1)c1ccccc1Cl | 0.1 | -14.4 | -3.0 | -2.9 | -6.5
CN1CCN(Cc2cccc(Oc3ccc(Cl)cc3)c2)CC1 | 0.4 | -0.7 | -7.1 | -2.3 | -5.3
CS(=O)(=O)N1CCC(C(=O)Nc2ccccc2Br)CC1 | 0.0 | 3.8 | 1.7 | -7.3 | -1.2
O=C(/C=C/c1ccccc1Cl)NNC(=O)c1cccs1 | 0.4 | -2.7 | 0.5 | -0.4 | -7.0
CC(=O)c1sc2nc(-c3ccc(C)cc3)c3c(c2c1N)CCCC3 | 0.5 | -262.9 | 10.0* | -99.8 | 25.5
Cc1[nH]c2ccccc2c1C1=NNC(=Nc2ccc(F)cc2)SC1 | -0.2 | -3.8 | 12.0* | -1.0 | -32.8
O=C1c2ccccc2C(=O)N1/N=C/c1ccc(O)c(O)c1 | 0.1 | -0.1 | 19.0* | 2.5 | -7.3
O=C(/C=C/c1ccccc1)CC(=O)c1ccccc1O | -0.4 | -77.7 | 12.9* | -27.3 | 2.4
O=C(Nc1ccc(F)cc1)Nc1cccc(Br)c1 | 0.3 | 7.4 | 43.4* | 3.4 | 9.4
CC(=O)Nc1ccc(S(=O)(=O)Nc2nc3ccccc3nc2Nc2cccc(O)c2)cc1 | 0.0 | -11.6 | 19.2* | -6.7 | -3.1
O=C(NC(=S)Nc1cc(-c2nc3ccccc3[nH]2)ccc1Cl)c1ccc2c(c1)OCO2 | -0.2 | -19.1 | 18.2* | -7.2 | 0.2
CCn1c(CNC(=O)COc2ccc(C(C)C)cc2)nnc1SCC(=O)Nc1ccc(F)cc1 | 0.2 | 2.6 | 0.8 | 4.1 | 20.3
COC(=O)c1c(-c2ccc(OC)cc2)oc2ccc(-c3cc(OC)c(OC)c(OC)c3)cc12 | -0.1 | -94.4 | 0.5 | -18.9 | 29.4
COc1ccc2cc(C(=O)Nc3ccc(S(N)(=O)=O)cc3)sc(=O)c2c1OC | 0.6 | -35.8 | 22.5* | -11.0 | -6.8
CCOC(=O)CN(C(=O)CNC(=O)c1ccco1)C(C(=O)NC1CCCCC1)c1cccc(OC)c1 (configuration not stated) | 0.3 | 9.6 | 3.5 | -0.9 | -4.8
CCCCCCCCCCCC1=C(O)C(=O)C=C(O)C1=O | 0.1 | . | -13.6 | . | 61.5*
O=S(=O)(NCc1ccccn1)c1ccc2c(c1)OCCO2 | 0.6 | 6.4 | 2.2 | -1.2 | -12.6
O=C(Nc1ccc2c(c1)CCC2)c1cc(S(=O)(=O)Nc2ccc(F)cc2)c(Cl)cc1Cl | 0.1 | -3.8 | 31.1* | -2.3 | 19.9
COc1ccc2cc(C)c(SCC(=O)Nc3cc(C)on3)nc2c1 | 0.1 | -7.2 | 0.8 | -3.8 | -8.4

Assay outcomes deposited in PubChem by several laboratories.
